This is an account of results in PubChem BioAssay AID720706 (Broad Institute, 2013).

Where “and” joins values, the source holds several entries; their conditions need not be identical. Equal entries are not always repeated. Screen size: about 350,000 compounds; about 5,500 (1.6%) were called active.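 Rule for the calls: active = significant combined selectivity score with lowered wild-type GFP, culture density cut under 30%, mutant RFP and density less affected; inactive = any of these conditions unmet.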 The entries come from a sample that favours actives as a whole.

The nature of this assay: reduced GFP signal of wild-type E. coli, primary screen, bacterial rRNA inhibitor project, GFP/RFP fluorescence, OD600, single point (AID 720706). The conditions noted are these: E. coli WT GFP vs humanized-ribosome RFP mutants, 24 h; GFP signal change (wild-type ribosome): stronger effect = lower value, concentration not given here unless noted; OD600 change: measured here: OD600 growth unless noted; RFP signal change: measured here: RFP humanized mutant strains, concentration not given here unless noted.
Consider `CCN(CC)c1ccc([N+](=O)[O-])c2cccnc12`, for which the GFP signal change (wild-type ribosome) was -44.1% (inactive), the OD600 change came to -57.8% and the RFP signal change is -2.59%.
In the same order, the values of `CCOc1ccc(-c2cc(C)[n+](CCN(CC)CC)c(-c3ccc(OCC)cc3)c2)cc1` are -47.8% (active), -15.2% and -13.2%.
In the case of `O=S(=O)(c1ccccc1)N1CCC2CCNC2C1` (stereo not given), the GFP signal change (wild-type ribosome) is 32.8% [stronger effect = lower value, DMSO median 0, no signal -100] (inactive); the OD600 change is 20.2% [measured here: OD600 growth, DMSO median 0, no signal -100]; the RFP signal change was 4.31% [measured here: RFP humanized mutant strains, DMSO median 0, no signal -100, concentration not given here].
Take `O=[N+]([O-])c1cnc2ccc3ccccc3c2c1`: the GFP signal change (wild-type ribosome) was -67.7% (inactive), the OD600 change was -75.7% and the RFP signal change is -31.1%.
Taken in the same sequence, the figures for `Cc1ncoc1C(=O)NCC1=C(c2cccc3ccccc23)C[C@@H]2CC[C@H]1N2Cc1ccco1` were 5.41% (inactive), -0.665% and -7.54%.
Taken in the same sequence, the figures for `C[C@]12CCC3C(CC[C@H]4[C@H](O)[C@H](O)CC[C@]34C)C1CCC2=O` (stereo not given in full) were -22.2% (inactive), -18.8% and 3.96%.
Taken in the same sequence, the figures for `C[C@]12CCC3C(CC[C@H]4C[C@@H](O)CC[C@]34C)C1C[C@@H](O)[C@H]2O` (stereo not given in full) were -1.03% (inactive), 2.49% and 0.13%.
Consider `C/C=C/c1ccc(C2[C@@H]3CN(S(C)(=O)=O)C[C@H]2N3)cc1` (stereo not given in full), for which the GFP signal change (wild-type ribosome) is 0.848% [stronger effect = lower value, DMSO median 0, no signal -100] (inactive); the OD600 change is 10.1% [measured here: OD600 growth, DMSO median 0, no signal -100]; the RFP signal change is 0.743% [measured here: RFP humanized mutant strains, DMSO median 0, no signal -100, concentration not given here].
Consider `CC(=O)N1C[C@@H]2C(c3ccc(Br)cc3)[C@H](C1)N2C` (stereo not given in full), for which the GFP signal change (wild-type ribosome) is -0.325% [stronger effect = lower value, DMSO median 0, no signal -100] (inactive) and 1.25% [stronger effect = lower value, DMSO median 0, no signal -100] (inactive); the OD600 change was 4.6% [measured here: OD600 growth, DMSO median 0, no signal -100] and 7.11% [measured here: OD600 growth, DMSO median 0, no signal -100]; the RFP signal change was -3.94% [measured here: RFP humanized mutant strains, DMSO median 0, no signal -100, concentration not given here] and 0.471% [measured here: RFP humanized mutant strains, DMSO median 0, no signal -100, concentration not given here].
Turning to `COC(=O)[C@@H]1[C@@H](CO)[C@@H]2Cn3c(ccc(-c4ccc(F)cc4)c3=O)[C@H]1N2C(C)=O`, the GFP signal change (wild-type ribosome) was -1.54% (inactive), the OD600 change was -1.06% and the RFP signal change is -2.02%.
Turning to `CC12CCC3C(CCC4CC(=O)CCC43C)C1CC(=NO)C2=O` (stereo not given), the GFP signal change (wild-type ribosome) is -22% (active), the OD600 change was -9.98% and the RFP signal change came to 4.28%.
As for `FC(F)(F)CN1CC2C(c3ccc(Br)cc3)C(C1)N2CC1CC1` (stereo not given), the GFP signal change (wild-type ribosome) is -5.85% [stronger effect = lower value, DMSO median 0, no signal -100] (inactive); the OD600 change was -3.54% [measured here: OD600 growth, DMSO median 0, no signal -100]; the RFP signal change was -0.25% [measured here: RFP humanized mutant strains, DMSO median 0, no signal -100, concentration not given here].
In the case of `CN(c1ccccc1)c1ccc([N+](=O)[O-])c2nonc12`, the GFP signal change (wild-type ribosome) is -8.38% (active), the OD600 change is -3.73% and the RFP signal change is -4.23%.
Taken in the same sequence, the figures for `O=C(CN1CCCC1=O)NCCc1ccccc1` were 13.1% (inactive), 9.85% and 2.04%.
As to `O=C(Cc1ccccc1)N1CCCCN2[C@H](C1)[C@H](c1ccc(C#CC3(O)CCCC3)cc1)[C@@H]2CO`, the GFP signal change (wild-type ribosome) was -0.103% (inactive), the OD600 change stood at -5.65% and the RFP signal change came out at -2.06%.
As for `FC(F)(F)CN1CC2NC(C1)C2c1ccc(Br)cc1` (stereo not given), the GFP signal change (wild-type ribosome) was -1.54% [stronger effect = lower value, DMSO median 0, no signal -100] (inactive); the OD600 change was -0.568% [measured here: OD600 growth, DMSO median 0, no signal -100]; the RFP signal change is -0.0575% [measured here: RFP humanized mutant strains, DMSO median 0, no signal -100, concentration not given here].
`COC(=O)[C@@H]1[C@@H](CO)[C@@H]2Cn3c(ccc(-c4cccc(C(=O)N(C)C)c4)c3=O)[C@H]1N2C(=O)NC(C)C`: the GFP signal change (wild-type ribosome) is 1.25% (inactive), the OD600 change is 8.61% and the RFP signal change is -0.784%.
Taken in the same sequence, the figures for `C/C(=N/O)c1ccc2ccc3ccccc3c2c1` were -48% (active), -16.4% and -10.4%.
Regarding `Clc1ccc([C@@H]2CC3CCC2N3)cn1` (stereo not given in full), the GFP signal change (wild-type ribosome) was 0.922% [stronger effect = lower value, DMSO median 0, no signal -100] (inactive); the OD600 change was -1.31% [measured here: OD600 growth, DMSO median 0, no signal -100]; the RFP signal change is -1.9% [measured here: RFP humanized mutant strains, DMSO median 0, no signal -100, concentration not given here].
Regarding `CCC(C)NC1(c2ccccc2)CCCCC1` (stereo not given), the GFP signal change (wild-type ribosome) was 11.4% (inactive), the OD600 change is 7.39% and the RFP signal change stood at 4.1%.
Turning to `COc1cccc(-c2ccc3n(c2=O)C[C@@H]2[C@@H](CO)[C@H](C(=O)O)[C@H]3N2C(=O)c2cnccn2)c1`, the GFP signal change (wild-type ribosome) is 0.18% (inactive), the OD600 change stood at 2.71% and the RFP signal change was -2.44%.
As for `C=CCN1[C@@H]2CN(S(C)(=O)=O)C[C@H]1C2c1ccc(Br)cc1` (stereo not given in full), the GFP signal change (wild-type ribosome) was 0.44% [stronger effect = lower value, DMSO median 0, no signal -100] (inactive); the OD600 change is -2.24% [measured here: OD600 growth, DMSO median 0, no signal -100]; the RFP signal change is 0.309% [measured here: RFP humanized mutant strains, DMSO median 0, no signal -100, concentration not given here].
Turning to `CN(C)CC1Oc2ccccc2OC1(O)c1ccccc1` (stereo not given), the GFP signal change (wild-type ribosome) is -40.9% (active), the OD600 change was -11.5% and the RFP signal change is -12.2%.
On to `O=C1CC(=O)N(Cc2ccccc2)C(=O)N1CCCCCCN1C(=O)CC(=O)N(Cc2ccccc2)C1=O`, for which the GFP signal change (wild-type ribosome) was -23.4% (active), the OD600 change was 8% and the RFP signal change was -3.78%.
In the case of `Brc1ccc2c(c1)CNCc1cnnn1-2`, the GFP signal change (wild-type ribosome) is 21.4% [stronger effect = lower value, DMSO median 0, no signal -100] (inactive); the OD600 change is 6.17% [measured here: OD600 growth, DMSO median 0, no signal -100]; the RFP signal change is 0.786% [measured here: RFP humanized mutant strains, DMSO median 0, no signal -100, concentration not given here].
As to `COC(=O)[C@@H]1[C@@H](CO)[C@@H]2Cn3c(ccc(C4=CCCCC4)c3=O)[C@H]1N2CC1CC1`, the GFP signal change (wild-type ribosome) was -0.199% (inactive), the OD600 change was -2.21% and the RFP signal change was -0.887%.
Taken in the same sequence, the figures for `O=C(O)[C@H]1[C@H](CO)[C@H]2Cn3c(cccc3=O)[C@@H]1N2C(=O)c1ccccc1` were 2.42% (inactive), 7.83% and -1.92%.
On to `CS(=O)(=O)N1CCC2CCNC2C1` (stereo not given), for which the GFP signal change (wild-type ribosome) is -44.3% [stronger effect = lower value, DMSO median 0, no signal -100] (inactive); the OD600 change was -74.4% [measured here: OD600 growth, DMSO median 0, no signal -100]; the RFP signal change is -13% [measured here: RFP humanized mutant strains, DMSO median 0, no signal -100, concentration not given here].
Consider `COc1ccccc1CN1[C@@H](CO)[C@@H](c2ccccc2)C12CN(C(=O)Cc1ccccc1)C2`, for which the GFP signal change (wild-type ribosome) is -13.7% [stronger effect = lower value, DMSO median 0, no signal -100] (inactive); the OD600 change is -27.1% [measured here: OD600 growth, DMSO median 0, no signal -100]; the RFP signal change is -0.899% [measured here: RFP humanized mutant strains, DMSO median 0, no signal -100, concentration not given here].
In the same order, the values of `O=C(Cc1ccncc1)N1CCCCN2[C@H](CO)[C@@H](c3ccc(C#CC4(O)CCCC4)cc3)[C@H]2C1` are 5.65% (inactive), 9.16% and 1.41%.
